Eight compounds from PubChem BioAssay (NCI) can be followed below.

Molecules are shown by their SMILES. Compounds without any hit were thinned out: in the full panel of roughly 83,000, 20% have a hit.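 Assay: single dose, 48 h. Readout: percent growth (0 = no net growth; negative = cell death). Active: <10.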 Values without a mark were called inactive. Calls of active or inactive are those of the source.

Some test systems named below: DU-145 prostate; K-562 leukemia; MALME-3M melanoma; MDA-MB-231 breast; RXF 393 renal; SF-268 CNS; SF-295 CNS; SF-539 CNS; UACC-257 melanoma; M14 melanoma; HCT-15 colon; HT29 colon; SNB-19 CNS; U251 CNS; PC-3 prostate; SK-MEL-5 melanoma; UACC-62 melanoma; LOX IMVI melanoma; SK-MEL-28 melanoma; SNB-75 CNS.
Holding throughout (test): NCI-60 one-dose screen, 48 h (100 = growth as untreated, 0 = no growth, -100 = all killed)
What all share (settings): 10 µM unless noted

Consider `c1ccc2cc(C[n+]3ccn(CCCCCCCCCCn4cc[n+](Cc5ccc6ccccc6c5)c4)c3)ccc2c1`, for which the growth in the test with DU-145 prostate is 28.4%; in the test with K-562 leukemia, 8.6% (active); in the test with MALME-3M melanoma it was -20.4% (active); in the test on MDA-MB-231 breast, 16.5%; in the test on RXF 393 renal, 9.07% (active); in the test with SF-268 CNS, 13.7%. The growth with SF-295 CNS is 16.5%; in the test with SF-539 CNS it was 10.4%; in the test on UACC-257 melanoma it was -13.8% (active); in the test on M14 melanoma, 31.8%; in the test with HCT-15 colon, 50.5%; in the test with HT29 colon it was -32.5% (active). Further, the growth is 22.8% in the test with SNB-19 CNS; 11.7% with U251 CNS; 7.04% (active) in the test on PC-3 prostate; -56.4% (active) in the test on SK-MEL-5 melanoma; 16.9% in the test with UACC-62 melanoma; -53.9% (active) with LOX IMVI melanoma. Also, in the test on SK-MEL-28 melanoma, the growth is 20.6%.

As to `COc1cc(C2c3cc(OC(C)=O)c(OC)cc3CC3C(=O)OCC32)ccc1OC(C)=O` (stereo not drawn), the growth with DU-145 prostate is 115%; in the test with K-562 leukemia it was 115%; in the test on MALME-3M melanoma, 112%; in the test on MDA-MB-231 breast it was 105%; in the test on RXF 393 renal, 115%; in the test with SF-268 CNS it was 111%. Further, the growth in the test on SF-295 CNS was 112%; in the test with SF-539 CNS it was 99.4%; in the test on UACC-257 melanoma, 103%; with M14 melanoma, 106%; in the test on HCT-15 colon it was 104%; in the test on HT29 colon it was 97.6%. Besides, the growth with SNB-19 CNS is 116%; in the test with U251 CNS, 92.6%; with PC-3 prostate it was 68.3%; in the test with SK-MEL-5 melanoma, 109%; with UACC-62 melanoma, 103%; in the test with LOX IMVI melanoma, 103%. Besides, in the test with SK-MEL-28 melanoma, the growth is 122%.

`O=C(Nc1cccc2ccccc12)NC1CC1`: the growth is 141% with DU-145 prostate; 107% in the test with K-562 leukemia; 123% in the test with MALME-3M melanoma; 113% with MDA-MB-231 breast; 107% in the test on RXF 393 renal; 120% in the test with SF-268 CNS. The growth with SF-295 CNS is 116%; in the test with SF-539 CNS, 122%; with UACC-257 melanoma, 106%; in the test on M14 melanoma, 103%; with HCT-15 colon it was 112%; with HT29 colon, 114%. The growth was 107% in the test on SNB-19 CNS; 101% in the test on U251 CNS; 97.4% in the test with PC-3 prostate; 103% with SK-MEL-5 melanoma; 99.8% in the test with UACC-62 melanoma; 101% in the test with LOX IMVI melanoma. For the same compound, the growth in the test on SK-MEL-28 melanoma was 105%.

On to `CCOc1ccccc1Cn1ccnc1CCc1c(Cl)c(O)cc(O)c1C(=O)OC`, for which the growth in the test on DU-145 prostate was 104%; in the test with K-562 leukemia it was 94.7%; in the test on MALME-3M melanoma, 91.8%; with MDA-MB-231 breast, 96.7%; with RXF 393 renal, 108%; in the test on SF-268 CNS, 102%. Further, the growth in the test with SF-295 CNS is 95.2%; in the test with SF-539 CNS it was 103%; in the test with UACC-257 melanoma it was 93.7%; in the test on M14 melanoma it was 95.2%; in the test with HCT-15 colon, 104%; in the test on HT29 colon it was 94.8%. For the same compound, the growth with SNB-19 CNS is 92.4%; with U251 CNS it was 97.5%; in the test on SK-MEL-5 melanoma, 94.6%; in the test on UACC-62 melanoma, 92.1%; in the test on LOX IMVI melanoma, 89.2%; in the test on SK-MEL-28 melanoma, 96.6%.

For `Cc1sc2nc(NCCc3c[nH]c4ccc(Cl)cc34)[nH]c(=O)c2c1C`, the growth is 62.2% in the test on DU-145 prostate; 22.3% in the test with K-562 leukemia; 60.2% in the test with MALME-3M melanoma; 31.1% in the test with MDA-MB-231 breast; 7.63% (active) with RXF 393 renal; 15.5% with SF-268 CNS. Further, the growth in the test with SF-295 CNS is 50.7%; in the test with SF-539 CNS, 40.1%; in the test on UACC-257 melanoma it was 32.6%; with M14 melanoma it was 26.5%; with HCT-15 colon it was 7.96% (active); in the test on SNB-75 CNS it was 23.5%. The growth is 63.8% with SNB-19 CNS; 32.3% in the test with U251 CNS; 29.2% with PC-3 prostate; 50.4% in the test on SK-MEL-5 melanoma; 42.3% with UACC-62 melanoma; 26.5% with LOX IMVI melanoma. Also, the growth in the test with SK-MEL-28 melanoma was 70.1%.

Take `COC1=CC(c2ccc[nH]2)=N/C1=C\c1[nH]c(C)c(CC(=O)OCc2ccccc2)c1CCC(=O)OCc1ccccc1`: the growth in the test on DU-145 prostate is 11.8%; in the test with K-562 leukemia, -11.3% (active); with MALME-3M melanoma, -62.1% (active); in the test with MDA-MB-231 breast, -44.5% (active); in the test with RXF 393 renal, -42.6% (active); in the test with SF-268 CNS, -2.4% (active). Moreover, the growth with SF-295 CNS is -62.3% (active); in the test with SF-539 CNS, -78.1% (active); in the test on UACC-257 melanoma, -46% (active); with M14 melanoma, -78.2% (active); with HCT-15 colon it was -56.7% (active); with SNB-19 CNS it was 25.5%. The growth was -40.3% (active) in the test on PC-3 prostate; -93.8% (active) with SK-MEL-5 melanoma; -69.7% (active) in the test with UACC-62 melanoma; -80.7% (active) in the test with LOX IMVI melanoma; -52.4% (active) in the test with SK-MEL-28 melanoma.

`Cc1c[n+](Cc2ccc3ccccc3c2)cn1Cc1ccc2ccccc2c1`: the growth in the test with DU-145 prostate is 37.1%; in the test on K-562 leukemia it was 8.82% (active); in the test on MALME-3M melanoma, 0.847% (active); with MDA-MB-231 breast, -8.23% (active); with RXF 393 renal, 2.91% (active); in the test on SF-268 CNS, 24.3%. Also, the growth was 45.5% in the test on SF-295 CNS; 33.1% in the test on SF-539 CNS; -26.1% (active) with UACC-257 melanoma; -15.5% (active) in the test on M14 melanoma; 95.1% with HCT-15 colon; -0.361% (active) in the test on SNB-75 CNS. For the same compound, the growth with SNB-19 CNS is 17.7%; in the test on U251 CNS, 8.55% (active); in the test with PC-3 prostate it was 10.3%; with SK-MEL-5 melanoma, -71.2% (active); in the test with LOX IMVI melanoma it was 19.5%; with SK-MEL-28 melanoma, 4.48% (active).

As to `COC(=O)CC[C@@H]1O[C@@H](c2cccc(C(F)(F)F)c2)[C@@H](O)[C@H]1O`, the growth in the test on DU-145 prostate is 103%; in the test on K-562 leukemia it was 112%; with MALME-3M melanoma, 99.1%; in the test with MDA-MB-231 breast it was 108%; in the test with RXF 393 renal, 95.3%; in the test on SF-268 CNS it was 101%. Moreover, the growth is 104% in the test on SF-295 CNS; 97.2% with SF-539 CNS; 106% in the test on UACC-257 melanoma; 102% in the test on M14 melanoma; 101% with HCT-15 colon; 92.5% with SNB-75 CNS. Besides, the growth with SNB-19 CNS is 107%; with U251 CNS, 102%; with PC-3 prostate, 97.8%; with SK-MEL-5 melanoma it was 98%; with UACC-62 melanoma, 104%; with LOX IMVI melanoma, 97.4%. In the test with SK-MEL-28 melanoma, the growth is 105%.
